Results on four compounds are retold here after PubChem BioAssay (NCATS).

The target in assay [1] is Lysosomal acid glucosylceramidase (Homo sapiens) (UniProt P04062). As to the kind of experiment: Glucocerebrosidase-p2 (AID 348; in the data active = potency below about 10 µM; note: potency is the fitted concentration of half-maximal effect). The settings on record: purified GBA, blue fluorogenic substrate, 40 min. In outline: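 Normal human glucocerebrosidase (0.2 nM) with blue fluorogenic substrate (80 uM final) in citrate/phosphate pH 5.9 with 10mM sodium taurocholate, 0.01% tween-20; 40 min RT, NaOH/glycine stop; fluorescence Ex 365/Em 440; AC50 from a titration from 0.6 nM upwards.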
Sequence of Lysosomal acid glucosylceramidase (Homo sapiens) (P04062 whole entry, looked up): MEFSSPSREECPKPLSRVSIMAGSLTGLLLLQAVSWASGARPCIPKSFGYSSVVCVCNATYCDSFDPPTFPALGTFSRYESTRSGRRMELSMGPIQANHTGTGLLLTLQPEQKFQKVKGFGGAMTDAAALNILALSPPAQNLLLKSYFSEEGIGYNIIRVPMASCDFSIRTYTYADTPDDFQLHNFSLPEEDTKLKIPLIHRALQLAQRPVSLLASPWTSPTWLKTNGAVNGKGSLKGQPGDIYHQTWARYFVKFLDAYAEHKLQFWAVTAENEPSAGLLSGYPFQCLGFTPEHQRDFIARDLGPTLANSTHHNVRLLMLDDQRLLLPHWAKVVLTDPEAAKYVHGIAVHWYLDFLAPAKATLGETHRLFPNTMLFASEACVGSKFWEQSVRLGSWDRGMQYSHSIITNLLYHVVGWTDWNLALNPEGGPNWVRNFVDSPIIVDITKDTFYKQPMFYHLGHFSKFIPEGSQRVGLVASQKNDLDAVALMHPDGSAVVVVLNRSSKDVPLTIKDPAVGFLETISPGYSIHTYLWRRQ

Assay [2] is described as follows: AP1 Signaling Pathway (AID 357).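 Note: ME-180 reporter cells stimulated with EGF at its EC50 level; % is set by controls: 0 for no effect and ±100 for the full control effect.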 Conditions: ME-180 AP-1-bla reporter, EGF-induced, beta-lactamase ratio, 5 h; at 7.69 µM (top of the series) unless noted. In outline:
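Cells are seeded overnight, exposed to compound titrations and an EC50 level of EGF for 5 hours at 37 °C, then loaded with CCF4 dye for 2.5 hours. Beta-lactamase activity under the AP-1 element is read as a blue/green ratio.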

Assay [3] deals with Cytochrome P450 1A2 (Homo sapiens) (UniProt P05177). As to the kind of experiment: p450-cyp1a2 (AID 410; calls by dose curve; note: potency is the fitted concentration of half-maximal effect). The settings on record: recombinant CYP1A2, luciferin-ME demethylation, luminescence; series mostly up to 57 µM. In outline: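 20nM CYP1A2, 100uM Luciferin-ME (=Km), 100mM KPO4; cpd 10 min RT; +NADPH regen, 60 min RT; stop/detect 20 min; luminescence. Normalized to furafylline 57 uM = full inhibition.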
Sequence of Cytochrome P450 1A2 (Homo sapiens) (P05177 whole entry, looked up): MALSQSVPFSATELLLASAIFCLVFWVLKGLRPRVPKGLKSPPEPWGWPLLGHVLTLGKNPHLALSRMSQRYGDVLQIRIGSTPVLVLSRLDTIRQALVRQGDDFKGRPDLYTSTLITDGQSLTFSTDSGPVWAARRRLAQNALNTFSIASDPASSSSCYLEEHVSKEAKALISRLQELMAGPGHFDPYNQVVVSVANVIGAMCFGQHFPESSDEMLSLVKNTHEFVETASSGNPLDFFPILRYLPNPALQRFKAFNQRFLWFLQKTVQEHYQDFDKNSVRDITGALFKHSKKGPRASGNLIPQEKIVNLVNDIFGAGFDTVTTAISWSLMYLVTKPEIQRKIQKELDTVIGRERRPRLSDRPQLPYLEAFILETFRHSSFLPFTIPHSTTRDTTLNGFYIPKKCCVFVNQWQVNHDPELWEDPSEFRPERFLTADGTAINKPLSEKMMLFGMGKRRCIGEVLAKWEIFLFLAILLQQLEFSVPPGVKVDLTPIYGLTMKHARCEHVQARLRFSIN

For assay [4], the target named is Glucocorticoid receptor (Homo sapiens) (UniProt P04150). In words: GR-GFP Redistribution (AID 450;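 active = compounds whose dose series gives a full or clear partial fitted curve of increased nuclear translocation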; note: potency is the fitted concentration of half-maximal effect). The settings on record: U2OS GR-GFP nuclear translocation, laser cytometry, 2 h.
Sequence of Glucocorticoid receptor (Homo sapiens) (P04150 whole entry, looked up, the tested form may be a part): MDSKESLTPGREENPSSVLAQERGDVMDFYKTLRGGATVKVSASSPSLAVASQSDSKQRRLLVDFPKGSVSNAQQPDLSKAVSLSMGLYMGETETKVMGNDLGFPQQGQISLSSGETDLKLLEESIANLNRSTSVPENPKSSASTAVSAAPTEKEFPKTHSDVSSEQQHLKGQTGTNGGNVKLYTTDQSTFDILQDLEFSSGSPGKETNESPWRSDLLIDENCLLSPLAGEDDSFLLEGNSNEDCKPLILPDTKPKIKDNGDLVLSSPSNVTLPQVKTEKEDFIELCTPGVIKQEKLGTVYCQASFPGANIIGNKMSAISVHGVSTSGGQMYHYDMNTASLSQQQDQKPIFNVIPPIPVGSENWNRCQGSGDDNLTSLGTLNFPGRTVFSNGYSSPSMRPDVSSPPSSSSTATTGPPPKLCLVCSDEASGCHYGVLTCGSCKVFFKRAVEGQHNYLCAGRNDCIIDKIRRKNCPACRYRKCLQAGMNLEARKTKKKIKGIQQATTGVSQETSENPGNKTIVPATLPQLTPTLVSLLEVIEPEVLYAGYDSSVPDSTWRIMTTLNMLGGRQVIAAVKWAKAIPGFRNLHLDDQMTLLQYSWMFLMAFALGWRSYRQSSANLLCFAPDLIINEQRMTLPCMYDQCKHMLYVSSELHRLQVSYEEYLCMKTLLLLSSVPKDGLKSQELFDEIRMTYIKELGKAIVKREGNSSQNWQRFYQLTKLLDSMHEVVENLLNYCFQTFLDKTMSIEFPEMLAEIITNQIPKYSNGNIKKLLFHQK
The target is the same in assay [5]. In words: GR-EFC Redistribution (AID 451; calls by dose curve; note: potency is the fitted concentration of half-maximal effect). Conditions: CHO-K1 GR-EFC translocation, beta-gal luminescence, 2 h. The method in brief: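 CHO-K1 cells stably expressing nuclear-localized β-gal enzyme acceptor and GR fused C-terminally to the enzyme donor fragment; ligand-driven nuclear translocation restores β-gal by complementation. Compounds titrated up to 46 uM final, 2 h at 37 °C; luminescence read.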

For assay [6], the target named is 3',5'-cyclic-AMP phosphodiesterase 4B (Homo sapiens) (UniProt Q07343). As to the kind of experiment: qHTS Assay for Inhibitors of PDE-IV (AID 607; active = well fitted activation curve with a large enough effect in the main read-out, with a control signal flat, not every such curve was filed as active; note: % of control where 0% means no effect). Conditions: HEK293 ACTOne CNG channel cells, membrane potential fluorescence; series mostly up to 22.9 µM. In outline:
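The readout is membrane depolarisation from a cAMP-sensing CNG channel, detected with a potential dye at ex 535/em 590. Cells were HEK293-derived (endogenous PDE-IV) at 1000 cells/well, titrated up to 22.9 uM final.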
(Quantitative high-throughput screening tests each substance at several concentrations.)

For assay [7], the target named is Cytochrome P450 3A4 (Homo sapiens) (UniProt P08684). In words: qHTS Assay for Activators of Cytochrome P450 3A4 (AID 885; active = well fitted curve in the direction sought with a large enough effect; an effect the other way counts as inactive or inconclusive; note: nearly all actives have a fitted effect of over 65% in size). Conditions: recombinant CYP3A4, Luciferin-PPXE luminescence, 60 min; series mostly up to 57.1 µM. The method in brief: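 Activators are scored by enhanced luminescence from CYP3A4 conversion of luciferin-PPXE (25uM, equal to KM) to luciferin, after 60 min at RT with an NADPH-regenerating system.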
Sequence of Cytochrome P450 3A4 (Homo sapiens) (P08684 whole entry, looked up): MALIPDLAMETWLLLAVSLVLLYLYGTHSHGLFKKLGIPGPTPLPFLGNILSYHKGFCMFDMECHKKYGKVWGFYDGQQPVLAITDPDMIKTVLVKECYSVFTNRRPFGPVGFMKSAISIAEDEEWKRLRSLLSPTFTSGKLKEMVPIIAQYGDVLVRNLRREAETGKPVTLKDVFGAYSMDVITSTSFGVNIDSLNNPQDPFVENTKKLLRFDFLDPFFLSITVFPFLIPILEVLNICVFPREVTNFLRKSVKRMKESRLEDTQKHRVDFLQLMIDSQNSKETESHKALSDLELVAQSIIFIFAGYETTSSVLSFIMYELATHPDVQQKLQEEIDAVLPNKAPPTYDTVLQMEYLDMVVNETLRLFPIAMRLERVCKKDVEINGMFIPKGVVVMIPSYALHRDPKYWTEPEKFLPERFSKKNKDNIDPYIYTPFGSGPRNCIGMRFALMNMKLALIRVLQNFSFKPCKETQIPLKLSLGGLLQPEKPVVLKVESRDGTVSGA

The nature of assay [8]: qHTS Assay for Identification of Small Molecule Agonists for Hypoxia Response Element Signaling Pathway (AID 914; active = well fitted activation curve with a large enough effect in the signal ratio, with a control signal flat, not every such curve was filed as active; the % refers to the signal ratio; note: potency is the fitted concentration of half-maximal effect). Conditions: ME-180 HRE-bla reporter, beta-lactamase ratio, CoCl2, 17 h; activation: stronger effect = higher value. In outline:
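ME-180 cells carrying an HRE-driven beta-lactamase reporter were treated with compounds in a titration series plus an EC50 level of CoCl2 for 17 h at 37 degrees Celsius; CCF4 readout as the 460nm/530nm ratio gave AC50 values.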

The nature of assay [9]: qHTS Assay for Lipid Storage Modulators (AID 1519; calls by dose curve). The settings on record: Drosophila S3 cells, BODIPY lipid droplet/cell ratio, laser cytometry, cells loaded with oleic acid; for activity change, negative = inhibition: at 57.5 µM (top of the series). In outline:
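Cells seeded at 5,000 per well were treated with compounds over a concentration series and loaded with oleic acid (400 uM, as added). Lipid droplet fluorescence (488 nm excitation, 500-530 nm channel) was read by laser-scanning cytometry and normalized to 20 uM Triacsin C.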

Assay [10] can be described thus: Primary qHTS for small molecule stabilizers of the endoplasmic reticulum resident proteome: Secreted ER Calcium Modulated Protein (SERCaMP) assay (AID 1508630; active = well fitted curve in the direction sought with a large enough effect; an effect the other way counts as inactive or inconclusive; note: % is set by controls: 0 for no effect and ±100 for the full control effect). The settings on record: SH-SY5Y GLuc-SERCaMP (Gaussia luciferase released on ER calcium loss) secretion, thapsigargin, luminescence; series mostly up to 38.4 µM. In outline: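 The SH-SY5Y reporter protocol was run at 3 concentrations up to 38.3 uM (primary) or 11 concentrations (follow-up): 16 h compound, 100 nM thapsigargin for 4 h, then extracellular luciferase luminescence.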

A short description of assay [11]: NFAT Signaling Pathway (AID 444).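 Note: carbachol stimulus at about its EC50 of 1 µM final; % is set by controls: 0 for no effect and ±100 for the full control effect.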 Conditions: Jurkat NFAT-bla M1, carbachol, beta-lactamase ratio, 5 h; at 7.69 µM (top of the series) unless noted. In outline:
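Jurkat cells carrying an NFAT-driven β-lactamase reporter and co-transfected muscarinic M1 receptor were treated with compound plus carbachol (1 uM final, an EC50 level) for 5 h at 37 °C. CCF4 loading followed for 1 h at RT; 460/530 nm ratio gave %activity.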

Assay [12] is described as follows: Stat Signaling Pathway (AID 446).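 Note: ME-180 cervical cancer cells given 40 pM IL-6 alongside compound; SIE-controlled beta-lactamase reporter measured as 460/530 nm FRET emission ratio; % is set by controls: 0 for no effect and ±100 for the full control effect.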 Conditions: ME-180 (cervical carcinoma) SIE beta-lactamase reporter, IL-6 stimulated, 5 h; at 7.69 µM (top of the series) unless noted. In outline:
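Emission at 460 and 530 nm (excitation 405 nm) reports SIE-controlled beta-lactamase in ME-180 cells. Cells received compound with 40 pM IL-6 for 5 hrs at 37 C; data scaled between 300 pM IL-6 and 125 nM JAK-inhibitor controls.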

In assay [13] the target is Mitogen-activated protein kinase 10 (Mus musculus) (UniProt Q61831). In words: JNK3 AlphaScreen Assay (AID 530). Conditions: JNK3 lysate, c-Jun phosphorylation; series mostly up to 57.1 µM. In outline:
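Biotinylated GST-cJun(1-79) served as substrate for JNK3 in HepG2 lysates stimulated with IL-1beta and TNF-alpha. ATP was 10 uM final, pH 7.6. Ser73 phosphorylation was quantified by AlphaScreen (680 nm excitation).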

Setting [14] is: measured here: cell count channel max response.
The mark [15] stands for this setting: measured here: lipid channel max response.

Inconclusive results are not listed. Active and inactive are the calls of the source. Unless noted, calls come from the whole dose curve; as a rule, active = well fitted curve in either direction with a large enough effect (not every such curve was filed as active); inconclusive = small, poorly fitted or top-dose-only effect, or another doubt; inactive = flat fitted curve, though single readings scatter. Where only a bound is given, the exact number is not on record here.

Sequence of 3',5'-cyclic-AMP phosphodiesterase 4B (Homo sapiens) (Q07343 whole entry, looked up): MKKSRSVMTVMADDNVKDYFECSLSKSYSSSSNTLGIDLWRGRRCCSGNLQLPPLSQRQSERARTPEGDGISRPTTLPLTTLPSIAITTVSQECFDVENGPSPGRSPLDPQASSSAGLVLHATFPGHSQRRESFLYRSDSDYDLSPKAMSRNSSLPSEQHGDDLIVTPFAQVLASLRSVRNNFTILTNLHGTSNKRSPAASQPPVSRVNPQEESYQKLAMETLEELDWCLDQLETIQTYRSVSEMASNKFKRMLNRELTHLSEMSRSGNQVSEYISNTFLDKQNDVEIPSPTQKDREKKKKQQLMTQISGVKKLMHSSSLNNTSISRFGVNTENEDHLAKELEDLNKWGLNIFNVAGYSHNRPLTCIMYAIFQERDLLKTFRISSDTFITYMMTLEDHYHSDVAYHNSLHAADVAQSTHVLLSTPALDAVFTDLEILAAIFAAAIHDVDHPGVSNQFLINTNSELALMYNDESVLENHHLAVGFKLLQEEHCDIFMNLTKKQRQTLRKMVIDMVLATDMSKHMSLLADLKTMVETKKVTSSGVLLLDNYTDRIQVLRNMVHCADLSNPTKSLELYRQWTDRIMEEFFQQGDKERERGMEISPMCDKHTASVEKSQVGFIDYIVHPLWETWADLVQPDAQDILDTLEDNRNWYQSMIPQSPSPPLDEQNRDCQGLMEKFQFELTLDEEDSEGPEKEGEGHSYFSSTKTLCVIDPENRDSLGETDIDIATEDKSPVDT

On to `COCCn1c(=O)c(-c2cn(C)c3ccccc23)nc2cnc(Oc3ccc(OC)cc3)nc21`, for which the Potency was > 11.4 µM (inactive) in [1]; 2.51 µM (active) in [3]; > 46 µM (inactive) in assay [4]; > 46 µM (inactive) in [5]; 3.16 µM (active) in [8]. The activity change, negative = inhibition in [2] was 14.1% (inactive); in [9], -11.5% (inactive). Further, the Potency result in assay [6] and in assay [7] was “inactive” each time. The max response in [9] (setting [14]) was 2.76%; in assay [9] (setting [15]), -6.23%. In addition, in [10], the result was inactive.

For `COc1ccccc1CN1CC[C@@]2(CCCN(C(=O)c3cnccn3)C2)C1`, the figures for the Potency in assay [1] and in assay [5] were > 11.4 µM (inactive) and > 46 µM (inactive), respectively. In addition, the activity change, negative = inhibition is -0.652% (inactive) in assay [2], 0.87% (inactive) in assay [11] and 3.53% (inactive) in assay [9]. The activity, negative = inhibition in assay [12] was 9.03% (inactive). In addition, the Potency result in [13] and in assay [6] was “inactive” each time. Besides, the max response in assay [9] (setting [14]) amounted to 12.1%; in assay [9] (setting [15]), 17.4%. In assay [10], the result was inactive.

Regarding `COc1ccc(C(=O)N2CCC[C@@]3(CCN(c4ccccn4)C3)C2)cc1`, the Potency was > 11.4 µM (inactive) in [1] and > 46 µM (inactive) in [5]. In addition, the activity change, negative = inhibition in assay [2] was -10.4% (inactive); in assay [11], -4.97% (inactive); in [9] it was 5.2% (inactive). In addition, the activity, negative = inhibition in assay [12] is -7.47% (inactive). For the same compound, the Potency result in assay [13] and in assay [6] was “inactive” throughout. Further, the max response in assay [9] (setting [14]) is 13.5%; in assay [9] (setting [15]), 23.4%. The result in assay [10] was inactive.

As to `CC(=O)N1CCC2(CCCN(C(=O)Nc3cccc(C#N)c3)C2)CC1`, the Potency in assay [1] was > 11.4 µM (inactive); in [5], > 46 µM (inactive). The activity change, negative = inhibition in assay [2] was -1.46% (inactive); in assay [11], -5.5% (inactive); in assay [9], 0.477% (inactive). Further, in assay [12], the activity, negative = inhibition was 4.81% (inactive). Besides, the Potency entry in assay [13] and in [6] was “inactive” in each case. Besides, the results for the max response in assay [9] (setting [14]) and in [9] (setting [15]) were 12.8% and 15.6%, respectively. Also, the result in assay [10] was inactive.
